# Screening data as filed in PubChem BioAssay.
# PKM2 act – increases activity of human pyruvate kinase M2 | P14618 | purified PKM2, Kinase-Glo ATP luminescence, activation; response scale: 0% is enzyme alone, no compound | Potency, µM (doses to about 57.5 µM), usual class: activators | 0.34% of 260,000 active; note: nearly all actives have a fitted effect of over 55% in size
#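 Kinase-Glo luminescence reports ATP generated from ADP (0.1 mM) and PEP (0.5 mM) by purified hPK-M2 after 1 h at room temperature, pH 7.2 imidazole buffer; intermediate enzyme activity allows detecting inhibitors and activators.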
# EPAC2 antagonist – EPAC2 (human) antagonism; Q8WZA2; EPAC2 GEF exchange of Rap1B-BODIPY-GDP, fluorescence; Potency, µM (titrated, usually from 114 µM), most hits filed as inhibitors; 0.18% of 360,000 active; AID 720708; note: nearly all actives have a fitted effect of over 45% in size
# EPAC1 antag – EPAC1 (human) antagonism; EPAC1 GEF assay, Rap1b-BODIPY-GDP exchange fluorescence; Potency, µM (titrated, usually from 115 µM), usual class: inhibitors; 0.14% of 360,000 active; AID 720709; note: nearly all actives have a fitted effect of over 50% in size
# IL2 activator – IL-2 activation. IL-2 activation reporter assay, cell-based qHTS; stimulated with anti-CD3/CD4/CD28 beads; in transgenic mouse T cells. activation, % (series mostly up to about 46 µM). 0.065% of 360,000 active; in the data active = activation above about 50%; inconclusive = mostly about 30% to 49%
#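 EGFP and DsRed fluorescence is measured by plate cytometry in unstimulated transgenic mouse T cells exposed to compound for 60 minutes, then stimulated 18 hours at 37 degrees C with anti-CD3/anti-CD4 beads plus anti-CD28.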
# EPAC1 agonist – EPAC1 (human) agonism; O95398; EPAC1 agonist qHTS, biochemical assay; response scale: 100% = response to 6.5 mM cAMP; Potency, µM (titrated, usually from 154 µM), most hits filed as activators; 0.073% of 360,000 active; AID 720707; note: nearly all actives have a fitted effect of over 60% in size
#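 Nucleotide exchange by EPAC1 (100 nM) on Rap1B–BODIPY-GDP (250 nM) in the presence of 50 uM GDP is tracked fluorescently at 480/540 nm over 30 min. Signals are normalized to a 6.5 mM cAMP control.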
# EPAC2 agonist – activates human EPAC2 exchange factor; Q8WZA2; EPAC2 activation, biochemical qHTS; response scale: 100% = 6.5 mM cAMP response; Potency, µM (doses to about 154 µM), most hits filed as activators; 0.079% of 360,000 active; AID 720711; note: nearly all actives have a fitted effect of over 50% in size
#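 In this primary screen, activation is scored as increased exchange of BODIPY-GDP from Rap1B by 100 nM EPAC2, with 50 uM GDP as competitor. Signal is normalized to the 6.5 mM cAMP agonist control.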
# Hits are given with their value; i = inactive; ? = inconclusive; nt = no result shown. An excerpt weighted towards active compounds, which were near 0.64% of everything screened. Unless noted, calls come from the whole dose curve; as a rule, active = well fitted curve in the direction sought with a large enough effect; inconclusive = small, poorly fitted or top-dose-only effect, or another doubt; inactive = no such curve, though single readings can be large; an effect the other way counts as inactive or inconclusive.
SMILES,PKM2 act,EPAC2 antagonist,EPAC1 antag,IL2 activator,EPAC1 agonist,EPAC2 agonist
C=CC[C@@H](CC(=O)N(CCO)Cc1ccccc1)C(=O)NC[C@H](OC(=O)[C@@H](CC=C)CC(=O)OC(C)(C)C)c1ccccc1,nt,?,i,i,i,i
O=c1[nH]c(=S)n(-c2ccccc2F)c(O)c1C=Nc1ccc(N2CCOCC2)cc1,i,i,i,i,56µM,?
CCOC(=O)[C@]12Cc3cc(OC)ccc3[C@H]1N(Cc1ccccc1)C(=O)c1cc(OC)ccc12,nt,i,i,i,i,i
COc1cccc(C(C)(O)c2nc(-c3cccc(F)c3)cs2)c1 (centres undefined),nt,?,i,i,i,i
COc1ccccc1Cc1c(-c2ccc(C)cc2)nc2cc(C)c(Br)c(C)n12,nt,i,i,i,?,i
COC1C(OC(=O)c2ccc(C)[nH]2)C(O)C(Oc2ccc3c(O)c(NC(=O)c4ccc(O)c(CC=C(C)C)c4)c(=O)oc3c2Cl)OC1(C)C (centres undefined),i,i,39.8µM,i,i,i
CC(=O)Nc1ccc(N(C(=O)Cn2nnc3ccccc32)C(C(=O)NC2CCCC2)c2ccc(O)c(O)c2)cc1 (centres undefined),?,i,?,i,i,i
Cc1cccc(-n2c(O)c(/C=C/C=Nc3ccccc3)c(=O)[nH]c2=O)c1,i,i,i,i,100µM,i
COc1ccc(OC)c(/C=N/OC(=O)Nc2ccc(Cl)cc2)c1,i,i,i,i,i,i
COC(=O)C1(C)C=C2C(=C(C)C(=O)C2C)CN1 (centres undefined),i,nt,nt,nt,nt,nt
O=C(CSc1ccc(-c2ccco2)nn1)Nc1ccccc1,14.1µM,i,i,i,i,i
S=P(Nn1cnnc1)(c1ccc(Br)cc1)c1ccc(Br)cc1,28.2µM,i,i,i,i,i
CN1C2CC(OC(=O)C(CO)c3ccccc3)CC1C1OC12 (centres undefined),i,i,i,i,?,i
O=C1C(=O)C(Cl)=C(Cl)C(Cl)=C1Cl,nt,i,?,i,i,i
COc1ccc(N=Cc2c(O)n(Cc3ccccc3)c(=S)[nH]c2=O)c(OC)c1,i,i,i,i,i,100µM
Cc1ccc(N2C(=O)NC(=O)/C(=C\c3cccn3C(C)(C)C)C2=O)cc1,i,i,i,i,i,i
Cc1c(NS(=O)(=O)c2ccccc2)ccc([N+](=O)[O-])c1Cl,nt,39.8µM,i,i,i,i
CCC(C)c1ccc(N2C(=O)NC(=O)/C(=C/c3cccn3CCOc3ccc(C)cc3)C2=O)cc1 (centres undefined),i,i,44.7µM,i,i,i
CCCCN1C(=O)/C(=C\c2ccco2)C(=O)N(CCc2ccccc2)C1=O,i,i,25µM,i,i,i
CCOC(=O)c1ncn2c1CN(C)C(=O)c1cc(N=[N+]=[N-])ccc1-2,i,nt,nt,nt,nt,nt
CN1/C(=C\C=C2C(=O)NC(=S)NC2=O)C(C)(C)c2ccccc21,i,i,i,i,?,50.1µM
CCn1c(N)c(C(=O)NC)sc1=S,i,i,i,i,i,i
Cn1c2c(c3ccccc31)CCNCC2,i,nt,nt,nt,nt,nt
CCOC(=O)[C@]12Cc3cc(Cl)ccc3[C@H]1N(C(C)C)C(=O)c1ccccc12,nt,17µM,i,i,i,i
O=C(Nc1ccc(Oc2ccc(Cl)cc2)c(Cl)c1)c1cc(I)cc(I)c1O,i,?,40µM,i,i,i
SMILES,PKM2 act,EPAC2 antagonist,EPAC1 antag,IL2 activator,EPAC1 agonist,EPAC2 agonist
CCOC(=O)c1c(C)n(Cc2ccc(F)cc2)c2ccc(O)cc12,11.2µM,?,i,i,i,i
C=C(CC1(C(C)NP(=O)(c2ccccc2)c2ccccc2)CC1)c1ccccc1 (centres undefined),i,nt,nt,nt,nt,nt
O=c1cc(-c2ccc(O)c(O)c2)oc2cc(O)cc(O)c12,i,i,45µM,i,i,i
Cc1c(C=O)c2ccccc2n1Cc1ccccc1,i,i,i,i,i,i
CCOC(=O)[C@]12Cc3ccccc3[C@H]1N(Cc1ccccc1)C(=O)c1cc(OC)ccc12,nt,28µM,i,i,i,i
CCOc1ccc(N2C(=O)/C(=C/c3ccco3)C(=O)NC2=S)cc1,i,?,11µM,i,i,i
